# Most compounds without a hit are left out; they make up all but 21% or so of the library.
# Sm TGR block: qHTS Assay for the Inhibitors of Schistosoma Mansoni Peroxiredoxins; Schistosoma mansoni thioredoxin glutathione reductase (TGR), Q962Y6; Potency, µM (highest dose often 114 µM), for inactives: at the highest dose activity change, negative = inhibition, actives largely listed as inhibitors; purified TGR, DTNB reduction, TNB absorbance 405 nm; 360,000 tested, 3% active; note: potency is the fitted concentration of half-maximal effect; % is set by controls: 0 for no effect and ±100 for the full control effect; nearly all actives have a fitted effect of over 60% in size
#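 First, TGR (20 nM dispensed) and NADPH were mixed with compound. Second, a 15 min room-temperature incubation followed. Third, further NADPH and then DTNB were added to start the reaction. Finally, TNB absorbance was monitored kinetically.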
# Pf growth 48h: Primary qHTS for delayed death inhibitors of the malarial parasite plastid, 48 hour incubation | P. falciparum luciferase growth in erythrocytes, 48 h | 310,000 tested, 5.9% active | Potency, µM (titrated, usually from 28.7 µM), for inactives: at the top dose activity change, negative = inhibition, actives largely listed as inhibitors; note: potency is the fitted concentration of half-maximal effect; % is set by controls: 0 for no effect and ±100 for the full control effect
#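 Luminescence readout; reporter = integrated firefly luciferase in P. falciparum. RBC culture at 2% hematocrit, 0.1% parasitemia final, 37 C/5% CO2; decreased signal taken as growth inhibition.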
# Pf growth 96h: Primary qHTS for delayed death inhibitors of the malarial parasite plastid, 96 hour incubation; Potency, µM (top dose mostly 28.7 µM), inactives show at the top dose activity change, negative = inhibition, most hits filed as inhibitors; P. falciparum luciferase reporter growth, 96 h; 320,000 tested, 6.9% active; note: potency is the fitted concentration of half-maximal effect; % is set by controls: 0 for no effect and ±100 for the full control effect
#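 Plates of compound plus infected erythrocytes (2% hematocrit, 0.05% parasitemia final) incubate 96 hours, 37 C, 5% CO2. Detection reagent added; reduced luminescence from the parasites' luciferase reporter flags inhibition.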
# Shiga toxin inh: A qHTS for Small Molecule Inhibitors of Shiga Toxin | Vero cells, Shiga toxin protein synthesis inhibition reporter | inhibition, % at 38.7 µM | 290,000 tested, 9.2% active | AID 2315, 2010; in the data active = inhibition mostly above about 28%, no sharp cut-off; inactive = mostly below about 43%; note: 0% is about no effect
# NS1 inh: qHTS Assay for Inhibitors of Influenza NS1 Protein Function. 270,000 tested, 0.4% active. Potency, µM (series often up to 46.1 µM), without a hit: top-dose activity, positive = more growth; calls by dose curve; note: potency is the fitted concentration of half-maximal effect; actives are rising curves; nearly all actives have a fitted effect of over 50% in size
#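 A cell-based growth assay was used: compounds that relieve NS1-induced slow growth of budding yeast raise OD600. Assay medium was yeast nitrogen base with ammonium sulphate and -URA supplement, pH 6.0, with 2% galactose.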
# Cycloheximide cs: Cycloheximide Counterscreen for Small Molecule Inhibitors of Shiga Toxin; max response, %; 300,000 tested, 12% active; cell reporter, cycloheximide protein synthesis inhibition counterscreen; in the data active = max response mostly above about 13%, no sharp cut-off; inactive = mostly below about 14%; note: read at 38.3 µM for the half of the compounds with a filed dose; 0% is about no effect
# Starred values were filed as active, the others as inactive; ? = inconclusive; . = no result given; [ ] = another dose, or the depositor's remark. Unless noted, calls come from the whole dose curve; as a rule, active = well fitted curve in the direction sought with a large enough effect; inconclusive = small, poorly fitted or top-dose-only effect, or another doubt; inactive = no such curve, though single readings can be large; an effect the other way counts as inactive or inconclusive.
SMILES,Sm TGR block,Pf growth 48h,Pf growth 96h,Shiga toxin inh,NS1 inh,Cycloheximide cs
Cc1cccc(N2C(=O)NC(=O)/C(=C/c3ccc(N4CCOCC4)cc3)C2=O)c1,?,-3.1%,-0.9%,-25.1,.,11.6
CCc1cc2c(=O)n(Cc3ccco3)c(SCC(=O)N(C)C3CCS(=O)(=O)C3)nc2s1 (stereo not drawn),31.6µM*,-7.3%,?,43.0,.,18.2
O=[N+]([O-])c1ccc(O)c(NC(=S)Nc2ccccc2)c1,5.5%,62.0%,.,44.7,-10.0%,37.2*
NC(=O)NC(=O)CN1C(=O)NC2(CCOc3ccccc32)C1=O (stereo not drawn),-5.4%,20.0%,35.4%,-3.6,1.0%,-3.0
CC1C/C(=N\NC(N)=S)c2cc(Cl)ccc2S1 (stereo not drawn),-1.5%,?,1.85µM*,-12.0,5.1%,-2.2
Cc1ccc(CNC(=O)CCC2CCCN(C(=O)CCC(F)(F)F)C2)o1 (stereo not drawn),12.6µM*,-0.8%,8.28µM*,-2.4,3.7%,-2.8
CCC1Oc2ccc(C)cc2N(CC(=O)N2CCN(c3ccccc3OC)CC2)C1=O (stereo not drawn),-7.7%,.,.,.,.,.
CCOC(=O)c1ccc(NC(=O)C2(c3ccc(OC)cc3)CCCC2)cc1,4.6%,5.86µM*,?,10.7,-3.1%,8.5
c1ccc2c(c1)nnn1c3ccccc3nc21,5.7%,189.0%,41.8%,79.7*,-103.3%,34.4*
CCOc1ccc(NC(=O)CCC(=O)c2ccc(F)cc2)cc1,-25.6%,-1.3%,?,-7.1,-2.1%,1.7
Cc1ccc2[nH]c3c(c2c1)CN(C(=O)CN1c2ccc(F)cc2CCC1C)CC3 (stereo not drawn),-0.2%,11.7µM*,13.1µM*,4.2,-19.4%,-2.9
FC(F)Sc1ccc(-n2cc(-c3ccccc3)[n+]3c2CCC3)cc1,6.1%,1.17µM*,0.657µM*,15.3,?,-1.4
O/N=C1\CCCC\C1=C/c1ccccc1,1.0%,-6.4%,0.0%,0.5,16.0%,3.2
C#CCNC(=O)C(C)c1ncc(C(F)(F)F)cc1Cl (stereo not drawn),1.4%,-3.7%,119.6%,-6.5,6.1%,3.4
COC(=O)c1ccc2c(c1)C(C)(C)C(/C=C/c1ccc(O)cc1)=[N+]2C,-14.6%,?,5.22µM*,-25.8,-16.8%,-9.9
CCN1/C(=C2/OC(=S)N(C)C2=O)Sc2ccccc21,-1.0%,87.4%,99.9%,2.6,-6.6%,-3.6
COc1ccc(-c2nnc(SCC(=O)/C(C#N)=C(\C)N)o2)cc1,5.3%,143.5%,0.0%,107.1*,3.1%,38.1*
COc1ccc2nc(NC(=O)c3ccccc3O)sc2c1,-8.9%,0.0%[0.00184 µM],2.9%,63.1*,-37.7%,57.6*
O=C(/N=C1\NC(=O)C(F)(C(F)(F)F)S1)NC1CCCCC1 (stereo not drawn),12.6µM*,0.5%,4.5%,-9.6,-30.0%,-2.4
Cc1c(C(=O)Nc2ccc3c(c2)OCCO3)oc2ccc(Br)cc12,-4.7%,188.5%,202.9%,.,.,.
CCC(C)NC(=O)CSc1nnc(-c2ccoc2C)n1CC1CCCO1 (stereo not drawn),10.4%,-3.7%,?,-14.2,-4.1%,-4.0
Cc1cc(C)n2cc(CSc3ccc(Cl)cc3)nc2n1,-5.8%,29.6%,-3.6%,49.3*,3.2%,27.0*
Cc1ccc(OC(C)C(=O)Nc2cc(C)on2)cc1 (stereo not drawn),-28.6%,15.2%,4.65µM*,-11.3,-8.7%,9.5
COc1ccc(-n2nc(C(=O)NCC(=O)NCCCN3CCOCC3)c3ccccc3c2=O)c(OC)c1,29.6%,-5.6%,-52.3%,-11.0,-12.1%,-2.4
CC(C)C[C@H](NC(=O)[C@H](CCCCN)NC(=O)[C@H](CCCNC(=N)N)NC(=O)[C@H](C)NC(=O)[C@H](CO)NC(=O)[C@H](CCCCN)NC(=O)[C@H](CCCNC(=N)N)NC(=O)[C@H](C)NC(=O)CNC(=O)[C@@H](NC(=O)[C@H](Cc1ccccc1)NC(=O)CNC(=O)CNC(=O)[C@@H](N)Cc1ccccc1)[C@@H](C)O)C(=O)N[C@@H](C)C(=O)N[C@@H](CC(N)=O)C(=O)N[C@@H](CCC(N)=O)C(=O)O,.,.,.,16.0,.,-1.1
CO[C@@H]1/C=C\O[C@]2(C)Oc3c(C)c(O)c4c(O)c(cc(O)c4c3C2=O)NC(=O)/C(C)=C\C=C/[C@H](C)[C@@H](O)[C@H](C)[C@H](O)C(C)[C@H](OC(C)=O)[C@@H]1C (stereo partly drawn),.,.,.,.,-10.5%,.

# High-throughput results as filed in PubChem.
